A short description of test [1]: binders of probe aFSTL3 on microarray, primary screen, stem cell growth factor project, biochemical, small-molecule microarray, fluorescence 635/667 (AID 1064).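 Further: measures binding of the biotinylated anti-FSTL3 antibody to printed compounds.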 To be noted: higher = more signal.
Test [2] can be described thus: binders from COS7 lysate, DM2A8 probe, primary screen, torsin A project, cell lysate, small-molecule microarray, fluorescence 635/667 (AID 1065). The note with it: higher = more signal, COS7 lysate expressing mutant human TOR1A.
A short description of test [3]: binders of probe aFGF2 on microarray, primary screen, stem cell growth factor project, biochemical, small-molecule microarray, fluorescence 635/667 (AID 1067).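 Further: measures binding of biotinylated aFGF2 protein to printed compounds on slides; z-score merges feature fluorescence and signal-to-noise across triplicate slides.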 The note with it: higher = more signal.
Test [4] is described as follows: binders of probe aFGF10 on microarray, primary screen, stem cell growth factor project, biochemical, small-molecule microarray, fluorescence 635/667 (AID 1071).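 Further: score merges 667 nm spot intensity and signal to noise from triplicate slides.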 The note with it: higher = more signal.
Test [5] addresses Neurogenic locus notch homolog protein 2 (Homo sapiens) (UniProt Q04721). The test can be described thus: Notch2 binders on small-molecule microarrays, primary screen, biochemical, small-molecule microarray, 635 nm fluorescence, stem cell growth factors (AID 1073). The note with it: Notch2 binding, higher = more signal.
The target in test [6] is Pro-neuregulin-1, membrane-bound isoform (Homo sapiens) (UniProt Q02297). The test can be described thus: NRG1 binders on small-molecule microarrays, primary screen, psychiatric disease protein project, biochemical, small-molecule microarray, fluorescence 635/667 (AID 1075).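 Further: score combines 667 nm spot fluorescence with signal to noise.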 The note with it: NRG1 binding, 635 nm fluorescence, higher = more signal.
Chain of Pro-neuregulin-1, membrane-bound isoform (Homo sapiens) (Q02297 whole entry, looked up, the tested form may be a part, canonical isoform): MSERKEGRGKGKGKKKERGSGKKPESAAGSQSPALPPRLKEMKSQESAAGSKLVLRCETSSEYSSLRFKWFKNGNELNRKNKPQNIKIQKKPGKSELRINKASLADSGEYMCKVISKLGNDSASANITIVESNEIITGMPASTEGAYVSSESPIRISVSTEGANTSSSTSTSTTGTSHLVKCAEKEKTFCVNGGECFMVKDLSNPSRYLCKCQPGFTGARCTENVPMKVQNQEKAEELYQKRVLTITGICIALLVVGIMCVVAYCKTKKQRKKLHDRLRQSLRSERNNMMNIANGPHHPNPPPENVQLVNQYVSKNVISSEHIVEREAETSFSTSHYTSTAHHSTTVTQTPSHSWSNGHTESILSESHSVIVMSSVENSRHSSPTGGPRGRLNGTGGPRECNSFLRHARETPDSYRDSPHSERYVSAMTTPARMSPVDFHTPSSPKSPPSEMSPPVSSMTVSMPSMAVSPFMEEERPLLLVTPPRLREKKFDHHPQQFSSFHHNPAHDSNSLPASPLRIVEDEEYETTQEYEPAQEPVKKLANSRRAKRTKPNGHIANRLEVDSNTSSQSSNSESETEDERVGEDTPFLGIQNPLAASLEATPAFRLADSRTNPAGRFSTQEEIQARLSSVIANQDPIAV
Test [7] relates to Neuregulin-1 EGF-like domain. The experiment in a line: binders of neuregulin-1 EGF-like domain, primary screen, biochemical, small-molecule microarray, 635 nm fluorescence (AID 1081).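 Further: binding of the protein to compounds printed on small-molecule microarray slides.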 The note with it: small-molecule microarray binding, higher = more signal.
Test [8] is described as follows: FRG1 promoter luciferase signal modulators, primary screen, FRG1 inhibition for FSHD, cell-based, C2C12 myotubes, firefly/Renilla luciferase, luminescence (AID 1084). To be noted: higher = more signal, called active from +8 up or from −8 down.
Test [9] is described as follows: binders of probe aFST on microarray, primary screen, stem cell growth factor project, biochemical, small-molecule microarray, fluorescence 635/667 (AID 1086).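 Further: score merges 667 nm fluorescence with signal-to-noise of each printed compound spot.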 The note with it: higher = more signal.
The nature of test [10]: binders of probe aHhip on microarray, primary screen, stem cell growth factor project, biochemical, small-molecule microarray, fluorescence 635/667 (AID 1087).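 Further: score merges spot fluorescence at 667nm with spot signal to noise ratio.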 The note with it: higher = more signal.

Calls of active or inactive are those of the source.

Chain of Neurogenic locus notch homolog protein 2 (Homo sapiens) (Q04721 whole entry, looked up, canonical isoform): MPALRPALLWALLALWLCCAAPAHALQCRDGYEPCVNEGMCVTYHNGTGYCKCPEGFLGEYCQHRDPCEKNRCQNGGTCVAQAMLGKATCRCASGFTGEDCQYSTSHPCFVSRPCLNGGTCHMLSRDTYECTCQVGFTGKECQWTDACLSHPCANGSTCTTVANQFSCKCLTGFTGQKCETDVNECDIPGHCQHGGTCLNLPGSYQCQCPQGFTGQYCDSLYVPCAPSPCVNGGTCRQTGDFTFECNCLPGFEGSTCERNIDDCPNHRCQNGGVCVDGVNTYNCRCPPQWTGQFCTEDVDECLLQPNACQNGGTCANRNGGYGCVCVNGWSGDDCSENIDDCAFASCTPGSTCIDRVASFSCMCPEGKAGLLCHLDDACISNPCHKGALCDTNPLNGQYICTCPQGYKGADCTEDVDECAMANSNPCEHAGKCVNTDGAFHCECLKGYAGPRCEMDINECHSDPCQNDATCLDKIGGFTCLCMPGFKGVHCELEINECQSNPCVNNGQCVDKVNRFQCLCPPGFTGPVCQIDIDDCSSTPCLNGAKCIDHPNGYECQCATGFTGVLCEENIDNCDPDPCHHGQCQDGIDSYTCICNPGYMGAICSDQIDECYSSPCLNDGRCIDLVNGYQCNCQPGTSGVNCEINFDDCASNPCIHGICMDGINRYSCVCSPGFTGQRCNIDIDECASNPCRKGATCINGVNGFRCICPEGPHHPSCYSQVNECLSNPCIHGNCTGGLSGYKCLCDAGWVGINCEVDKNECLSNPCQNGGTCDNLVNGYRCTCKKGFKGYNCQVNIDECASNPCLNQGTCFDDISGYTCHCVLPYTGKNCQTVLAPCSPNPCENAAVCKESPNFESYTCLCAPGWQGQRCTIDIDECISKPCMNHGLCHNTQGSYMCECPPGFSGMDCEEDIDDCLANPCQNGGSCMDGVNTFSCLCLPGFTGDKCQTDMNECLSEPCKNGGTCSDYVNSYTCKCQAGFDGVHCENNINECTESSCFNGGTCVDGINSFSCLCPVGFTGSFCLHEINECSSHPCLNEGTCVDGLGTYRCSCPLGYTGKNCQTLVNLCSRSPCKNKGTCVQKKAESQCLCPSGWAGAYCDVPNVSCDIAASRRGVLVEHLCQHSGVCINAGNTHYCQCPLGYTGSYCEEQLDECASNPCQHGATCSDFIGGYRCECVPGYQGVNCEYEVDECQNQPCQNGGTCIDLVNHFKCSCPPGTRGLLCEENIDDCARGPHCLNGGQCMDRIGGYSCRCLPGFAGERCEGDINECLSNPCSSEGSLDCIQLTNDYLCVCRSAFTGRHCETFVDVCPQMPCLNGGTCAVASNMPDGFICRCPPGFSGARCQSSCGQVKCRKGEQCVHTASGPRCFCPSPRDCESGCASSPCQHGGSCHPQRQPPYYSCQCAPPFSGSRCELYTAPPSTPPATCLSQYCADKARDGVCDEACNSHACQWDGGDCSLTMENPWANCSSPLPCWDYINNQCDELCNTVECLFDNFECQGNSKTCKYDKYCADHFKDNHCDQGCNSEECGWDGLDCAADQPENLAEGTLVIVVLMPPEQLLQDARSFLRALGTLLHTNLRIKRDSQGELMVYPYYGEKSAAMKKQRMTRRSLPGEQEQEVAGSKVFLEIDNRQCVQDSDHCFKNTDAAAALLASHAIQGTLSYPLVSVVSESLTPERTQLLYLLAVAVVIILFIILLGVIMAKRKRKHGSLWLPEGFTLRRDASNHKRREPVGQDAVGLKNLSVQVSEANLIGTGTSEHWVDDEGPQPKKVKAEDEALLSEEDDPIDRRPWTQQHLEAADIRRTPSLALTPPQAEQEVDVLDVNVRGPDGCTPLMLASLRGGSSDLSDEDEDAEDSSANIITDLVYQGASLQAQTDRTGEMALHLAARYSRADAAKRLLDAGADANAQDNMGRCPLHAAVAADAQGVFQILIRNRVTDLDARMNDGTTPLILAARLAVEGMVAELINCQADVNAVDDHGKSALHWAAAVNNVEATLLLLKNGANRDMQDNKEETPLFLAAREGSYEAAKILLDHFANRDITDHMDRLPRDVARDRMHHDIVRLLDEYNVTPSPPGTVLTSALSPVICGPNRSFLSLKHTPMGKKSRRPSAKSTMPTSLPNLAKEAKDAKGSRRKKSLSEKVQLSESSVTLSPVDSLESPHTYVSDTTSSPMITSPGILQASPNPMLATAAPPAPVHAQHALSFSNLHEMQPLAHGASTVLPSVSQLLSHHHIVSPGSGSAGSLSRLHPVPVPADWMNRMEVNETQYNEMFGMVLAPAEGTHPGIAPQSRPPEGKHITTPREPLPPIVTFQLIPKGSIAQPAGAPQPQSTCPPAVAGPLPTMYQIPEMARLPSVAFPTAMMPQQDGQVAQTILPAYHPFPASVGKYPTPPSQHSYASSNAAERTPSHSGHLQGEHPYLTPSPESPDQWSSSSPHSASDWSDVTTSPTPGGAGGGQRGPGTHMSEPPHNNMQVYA

Regarding `C[C@@H]1CCC2C(=O)N(Cc3ccccc3)C[C@@H](O)CN2[C@H]1c1ccc(Br)cc1` (stereo not given in full), the composite z-score in test [1] is -0.364; in [2], 0.381; in test [3], -0.145; in test [4], 0.84; in test [5] it was -0.05; in [6] it was 0.0596. In addition, the values for the composite z-score in test [7], in test [9] and in [10] were 0.963, -0.0584 and -0.0618, respectively. For the same compound, in [8], the z-score is -0.765 (inactive).

As to `COC(=O)C1(C)C=C2C(=C(c3ccccc3)C(=O)C2C)CN1` (stereo not given), the composite z-score in [1] is 0.84; in test [2], 0.0679; in [3] it was -0.0535; in test [4], -0.18; in test [5], -0.167; in [6], 1.96. The figures for the composite z-score in [7], in [9] and in [10] were 0.691, 0.313 and 0.23, respectively. In addition, the z-score in test [8] was 2.35 (inactive).

`COCCCNC(=O)[C@@]1(C)c2ccccc2C(=O)N(Cc2ccc(OC(F)(F)F)cc2)[C@H]1c1ccc(CO)cc1`: the composite z-score in [1] is 0.729; in [2] it was -0.255; in [3], -0.116; in test [4], -0.0476; in test [5], -0.505; in test [6] it was 0.785. The composite z-score in test [7] turned out to be 1.45; in test [9], 0.153; in test [10] it was 0.213. Further, the z-score in test [8] was -2.6 (inactive).

Consider `C[C@@H]1C=CCC(=O)OC[C@H](C)C(=O)OC[C@H]2O[C@H]1C=C[C@H]2O`, for which the composite z-score in test [1] is -0.414; in test [2], 0.304; in test [3], 0.0033; in test [4], 0.44; in [5], 0.112; in test [6], -0.175. The values for the composite z-score in [7], in test [9] and in test [10] were 0.615, 0.512 and 0.106, respectively. The z-score in test [8] was -0.538 (inactive).

Consider `O=C(NN=C1C[C@@H](O)[C@@H](O)[C@@H]2[C@@H]3C(=O)N(c4cccc(Oc5ccccc5)c4)C(=O)[C@@H]3CC[C@H]12)OCc1ccccc1`, for which the composite z-score in test [1] was -0.0678; in test [2], 0.249; in [3], -0.101; in test [4] it was 0.0108; in test [5], 0.176; in test [6], 0.301. In addition, the figures for the composite z-score in [7], in test [9] and in test [10] were -0.533, 0.182 and -0.249, respectively. In addition, in [8], the z-score was 0.723 (inactive).

In the case of `COC(=O)CC=C[C@@H](C)[C@H](OC)c1ccccc1Br`, the composite z-score in [1] is -0.297; in [2], 1.46; in test [3], -0.0514; in test [4], 0.178; in test [5] it was 0.119; in test [6] it was -0.171. In addition, the composite z-score in test [7] is -0.26; in test [9] it was -0.155; in test [10], 0.275. In addition, the z-score in test [8] was 1.08 (inactive).

With `CCOC(=O)CCN1C(=O)[C@H]2[C@H]3[C@H](O)[C@H](O)CC(=O)[C@H]3CC[C@H]2C1=O`, the composite z-score in test [1] is -0.554; in test [2], 0.418; in test [3], -0.128; in [4], 0.389; in test [5], 0.709; in [6], 0.217. In addition, the composite z-score in test [7] was 0.518; in test [9], 0.372; in test [10] it was -0.132. Further, the z-score in [8] was 0.639 (inactive).

Turning to `CN1C(=O)C2C(C1=O)C1C=C(CCCO)C2C(c2ccc(CN3CCCC3)cc2)N1C` (stereo not given), the composite z-score in [1] was 0.192; in [2], 0.249; in test [3], -0.0902; in test [4], -0.302; in [5], -0.291; in test [6], 0.0016. Also, the composite z-score in test [7] was 0.725; in test [9], -0.424; in [10] it was 0.0749. In addition, the z-score in test [8] was 0.243 (inactive).

As for `O=C(CS)NCCCCCNC(=O)[C@@H]1C[C@@H]2C(=O)N[C@@H](Cc3ccccc3)C(=O)N2[C@@H]1c1ccc(O)cc1`, the composite z-score in [1] was 0.154; in test [2], 0.524; in test [3] it was -0.0766; in test [4] it was 0.435; in test [5], -0.138; in test [6], 0.67. The composite z-score in [7] is 1.36; in [9] it was 0.0658; in test [10], -0.0994. Moreover, the z-score in [8] was 1.2 (inactive).

As for `O=C1C[C@@H](O)[C@@H](O)[C@@H]2[C@@H]3C(=O)N(Cc4ccc5c(c4)OCO5)C(=O)[C@@H]3CC[C@@H]12`, the composite z-score in test [1] was -0.612; in test [2] it was 0.196; in test [3], -0.149; in test [4] it was 0.833; in test [5], 0.651; in [6], -0.13. Further, the results for the composite z-score in test [7], in [9] and in test [10] were 0.568, 0.278 and 0.065, respectively. The z-score in test [8] was 0.324 (inactive).

`CCCCCN1CC=CC23O[C@@H]4C=CCOC(=O)[C@@H]4[C@H]2C(=O)N(CCCCCCO)[C@@H]3C1=O` (stereo not given in full): the composite z-score in [1] was 0.729; in [2], -0.859; in test [3] it was -0.133; in test [4] it was -0.237; in test [5] it was -1.14; in [6], 2.35. The composite z-score is 0.975 in test [7], -0.823 in test [9] and -0.429 in test [10]. The z-score in [8] was 0.428 (inactive).

With `CN1C(=O)C2C=CC(C(O)c3ccc(Br)cc3)N(N(c3ccccc3)c3ccccc3)C2C1=O` (stereo not given), the composite z-score in [1] was 0.519; in test [2], -0.225; in [3] it was 0.301; in test [4] it was 0.125; in [5], 1.09; in test [6] it was 0.181. Besides, the composite z-score in test [7] was 0.985; in [9], 0.576; in [10] it was -0.0618. Moreover, the z-score in [8] was 0.162 (inactive).

On to `COc1ccc(O[C@H]2C=C[C@@H](c3ccccc3)O[C@@H]2COC(=O)CCC(C)=NOCC[C@@H]2C=C[C@H](OC(C)=O)[C@@H](COC(C)=O)O2)cc1`, for which the composite z-score in [1] is -0.19; in test [2] it was 0.779; in test [3], -0.0363; in [4] it was -0.171; in test [5], -0.086; in test [6] it was 0.0028. Besides, the composite z-score in test [7] is -0.183; in test [9] it was 0.406; in [10], 0.305. Also, in test [8], the z-score is 1.04 (inactive).

The record behind these values is PubChem BioAssay.
